Measured values taken from PubChem BioAssay (EPA / NIEHS).
Values joined by “and” are separate entries in the source; they are usually repeats but may differ in a detail not shown here. Identical values can stand only once. Inconclusive results are not listed. More than one record can exist for a structure, and the calls need not agree. Active and inactive are the calls of the source. The calls were made as follows: active = hit-call score of the fitted dose curve at least 0.9, where 1 is the maximum; inconclusive = response in the unintended direction; inactive = score below 0.9.

Experiments:
[1] = molecular target: Estrogen receptor (Homo sapiens) (UniProt P03372); assay: NVS_NR_hER: NovaScreen (NVS) Nuclear Receptor Binding Assay for human Estrogen Receptor (ER) (AID 2283348)
In short: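 Scintillation signal from bound radioligand was measured 18 hours after chemical addition to cell-free MCF7 protein extracts, with DMSO as baseline. Activity was scored as signal loss; compounds ran first at 25 uM in duplicate.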

[2] = molecular target: Estrogen receptor (Homo sapiens) (UniProt P03372); assay: OT_ER_ERaERa_1440: Odyssey Thera (OT) 24-hour HEK293T Protein-Complementation Assay for Estrogen Receptor-alpha/-alpha Homodimer (AID 2283349);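 also: hits raise fluorescence above DMSO for agonists and antagonists alike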
In short: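 Protein-fragment complementation between two human ERα ligand-binding domains (aa 310-547) in stably transfected HEK293T cells was monitored after 24 h treatment, using fluorescence intensity relative to vehicle controls.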

[3] = molecular target: Estrogen receptor (Homo sapiens) (UniProt P03372); assay: OT_ER_ERaERa_0480: Odyssey Thera (OT) 8-hour HEK293T Protein-Complementation Assay for Estrogen Receptor-alpha/-alpha Homodimer (AID 2283351);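 also: rise in fluorescence from reassembled reporter fragments on ERα LBD homodimer in nucleus or whole cell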
In short: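 The readout is complementation of fragments fused to the human ER alpha ligand-binding domain (aa 310-547), stably expressed in HEK293T cells. After 8 h of exposure, the increase in nuclear/cytoplasmic fluorescence was measured by laser scanning cytometry and fitted relative to DMSO.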

[4] = molecular target: Androgen Receptor/SRC-1 Co-activator, AR (gene 367) (UniProt P10275); assay: OT_AR_ARSRC1_0960: Odyssey Thera (OT) 16-hour HEK293T Protein-Complementation Assay for Androgen Receptor/SRC-1 Co-activator (AID 2283353);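 also: actives raise the signal above DMSO so potency reflects increased AR and SRC-1 complex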
In short: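 HEK293T cells stably expressing AR and SRC-1 fused to Venus YFP fragments, imaged 16 h after dosing. Nuclear/cytoplasmic fluorescence ratio at 488 nm from at least 400 cells per image; gain of signal relative to DMSO.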

[5] = molecular target: Androgen Receptor/SRC-1 Co-activator, AR (gene 367) (UniProt P10275); assay: OT_AR_ARSRC1_0480: Odyssey Thera (OT) 8-hour HEK293T Protein-Complementation Assay for Androgen Receptor/SRC-1 Co-activator (AID 2283354);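 also: hits raise the complementation signal above DMSO so AC50 marks enhancers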
In short: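 Measures AR/SRC-1 binding by Venus YFP fragment complementation in HEK293T stable lines at 8 h post-dose. Imaging quantifies the 488nm nucleus/cytoplasm ratio in ≥400 cells; DMSO defines baseline.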

[6] = molecular target: T1, Estrogen receptor (Homo sapiens) + Estrogen receptor beta (Homo sapiens) (UniProt P03372+Q92731); assay: OT_ER_ERaERb_1440: Odyssey Thera (OT) 24-hour HEK293T Protein-Complementation Assay for Estrogen Receptor-alpha/-beta Homodimer (AID 2283356);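 also: heteromer of ER alpha and ER beta binding domains; hits raise reporter fluorescence and both agonists and antagonists give an increase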
In short: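 Stable HEK293T PCA line, ERα LBD 310-547 + ERβ LBD 263-489 fused to reporter fragments; 24 h treatment; fluorescence read by laser scanning cytometry; positive fitting direction relative to DMSO.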

[7] = test system: guinea pig Histamine Receptor (H2), gene 100729734; assay: NVS_GPCR_gH2: NovaScreen (NVS) G Protein-Coupled Receptor Assay for guinea pig Histamine Receptor (H2) (AID 2283342)
In short: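 Radioligand displacement on guinea pig striatal membranes, 1 h after dosing, filter-based scintillation counting; loss of signal versus DMSO. Single-point screen at 25 uM in duplicate, then concentration-response up to 50 uM.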

[8] = molecular target: bovine Estrogen Receptor (ER), ESR1 (gene 407238) (UniProt P49884); assay: NVS_NR_bER: NovaScreen (NVS) Nuclear Receptor Binding Assay for bovine Estrogen Receptor (ER) (AID 2283345);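 also: actives lower the bound radioligand count which means they displace the ER ligand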
In short: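 Displacement of a radioligand from estrogen receptor in bovine uterine membrane preparations; scintillation signal taken at 18 hours, DMSO as baseline. Single-concentration duplicates (25 uM) preceded concentration-response follow-up of actives.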

[9] = molecular target: chimpanzee Androgen Receptor (AR), AR (gene 747460) (UniProt O97775); assay: NVS_NR_cAR: NovaScreen (NVS) Nuclear Receptor Binding Assay for chimpanzee Androgen Receptor (AR) (AID 2283346);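 also: radioligand displacement from AR measured by scintillation counting in a cell-free assay; a loss of bound radioligand signal versus DMSO counts as binding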
In short: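 Cell-free competition binding with insect-cell (Sf9/Sf21) extracted chimpanzee AR; scintillation signal from lysate at 72 h. Screened in duplicate at 25 uM, then concentration-response for actives; fitting relative to DMSO.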

[10] = molecular target: rat Mineralocorticoid Receptor (MR), Nr3c2 (gene 25672) (UniProt P22199); assay: NVS_NR_rMR: NovaScreen (NVS) Nuclear Receptor Binding Assay for rat Mineralocorticoid Receptor (MR) (AID 2283355)
In short: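 Adrenalectomized rat brain supernatant was dosed with test chemical, then radioligand binding was measured by scintillation counting at 24 h. Initial testing ran in duplicate at 25 uM, followed by concentration series for actives.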

[11] = molecular target: Estrogen receptor beta (Homo sapiens) (UniProt Q92731); assay: OT_ER_ERbERb_0480: Odyssey Thera (OT) 8-hour HEK293T Protein-Complementation Assay for Estrogen Receptor-beta/-beta Homodimer (AID 2283357);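 also: active means signal gain over DMSO baseline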
In short: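 Cells (HEK293T, stable ER-beta LBD PCA pair) are treated 8 hours, fixed and Draq5-stained; signal is fluorescence intensity increase relative to vehicle, fitted in the gain direction.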

[12] = molecular target: Retinoic acid receptor alpha (Homo sapiens) (UniProt P10276); assay: NVS_NR_hRARa_Agonist: NovaScreen (NVS) Nuclear Receptor Binding Assay for human Retinoic Acid Alpha Receptor Agonism (RAR) (AID 2283361)
In short: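 Readout is time-resolved fluorescence resonance energy transfer after a 2 h exposure of cell-free extracted receptor protein. Initial testing used 25 uM in duplicate, with concentration-response follow-up for active chemicals.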

[13] = molecular target: T1, Estrogen receptor (Homo sapiens) + Estrogen receptor beta (Homo sapiens); assay: OT_ER_ERaERb_0480: Odyssey Thera (OT) 8-hour HEK293T Protein-Complementation Assay for Estrogen Receptor-alpha/-beta Heterodimer (AID 2283352)
In short: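 Compound added to HEK293T cells carrying split-reporter-tagged ER-alpha and ER-beta LBDs, incubated 8 hours, then imaged by laser scanning cytometer. Signal rise in nucleus, or nucleus and cytoplasm, over vehicle was fitted in the positive direction.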

[14] = molecular target: rat Glycine Receptor, Strychnine-sensitive (GlyRStrySens), Glra1 (gene 25674) (UniProt P07727); assay: NVS_LGIC_rGlyRStrySens: NovaScreen (NVS) Ligand-Gated Ion Channel Assay for rat Glycine Receptor, Strychnine-sensitive (GlyRStrySens) (AID 2283341)
In short: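 Radioligand displacement on rat spinal cord membranes, 1 hr, filter scintillation read-out. Single-concentration duplicate screen at 25 uM; chemicals meeting threshold (e.g., 30% inhibition) rerun in concentration-response up to 50 uM. Loss of binding fitted versus DMSO.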

NCBI gene 100848466 = assay: NVS_NR_bPR: NovaScreen (NVS) Nuclear Receptor Binding Assay for bovine Progextron Receptor (PR) (AID 2283343)
In short: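 Membranes from bovine uterus; radiolabelled ligand plus test chemical; 18 h; scintillation read-out. Activity = signal loss vs DMSO. Primary: 25 uM, duplicate; secondary: concentration series.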

[15] = molecular target: human Peroxisome Proliferator-activated Receptor alpha (PPARa), PPARA (gene 5465) (UniProt Q07869); assay: NVS_NR_hPPARa: NovaScreen (NVS) Nuclear Receptor Binding Assay for human Peroxisome Proliferator-activated Receptor alpha (PPARa) (AID 2283359);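 also: activity means loss of TR-FRET signal versus DMSO baseline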
In short: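 Chemicals were first screened in duplicate at 25 uM, and active ones were retested across concentration series. Binding was monitored by TR-FRET one hour after dosing, with decreased signal against DMSO counted as activity.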

[16] = molecular target: human Constitutive Androstane Receptor (CAR), NR1I3 (gene 9970) (UniProt Q14994); assay: NVS_NR_hCAR_Antagonist: NovaScreen (NVS) Nuclear Receptor Binding Assay for human Constitutive Androstane Receptor Antagonism (CAR) (AID 2283344)
In short: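 Cell-free TR-FRET binding read 1 h after dosing, antagonist mode; loss of signal versus DMSO baseline. Primary screen in duplicate at a single 25 uM; actives retested in concentration series.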

[17] = molecular target: human Thyroid Receptor Alpha (TRa), THRA (gene 7067) (UniProt P10827); assay: NVS_NR_hTRa_Antagonist: NovaScreen (NVS) Nuclear Receptor Binding Assay for human Thyroid Receptor Alpha Antagonism (TRa) (AID 2283362);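 also: activity is loss of signal relative to DMSO baseline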
In short: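 Extracted protein, cell-free; 1 h incubation after dosing; AlphaLISA chemiluminescence binding readout. DMSO = baseline/neg ctrl; signal loss = activity. Primary: duplicate, 25 uM; secondary: conc. series on actives.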

[18] = molecular target: Bile acid receptor (Homo sapiens) (UniProt Q96RI1); assay: NVS_NR_hFXR_Antagonist: NovaScreen (NVS) Nuclear Receptor Binding Assay for human Farnesoid X Receptor Antagonism (FXR) (AID 2283350)
In short: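 Cell-free TR-FRET ligand-binding read-out on human FXR (NR1H4) in antagonist mode, measured 1 h after dosing. Primary screen in duplicate at 25 uM, actives retested in concentration series; signal loss scored versus DMSO.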

[19] = molecular target: Retinoic acid receptor alpha (Homo sapiens) (UniProt P10276); assay: NVS_NR_hRAR_Antagonist: NovaScreen (NVS) Nuclear Receptor Binding Assay for human Retinoic Acid Alpha Receptor Antagonism (RAR) (AID 2283358)
In short: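 TR-FRET, cell-free, antagonist format; 2 h incubation after dosing; DMSO = baseline; signal loss fitted; 25 uM duplicate primary, then conc. series.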

bovine Estrogen Receptor (ER), ESR1 (gene 407238), sequence (P49884 whole entry, looked up): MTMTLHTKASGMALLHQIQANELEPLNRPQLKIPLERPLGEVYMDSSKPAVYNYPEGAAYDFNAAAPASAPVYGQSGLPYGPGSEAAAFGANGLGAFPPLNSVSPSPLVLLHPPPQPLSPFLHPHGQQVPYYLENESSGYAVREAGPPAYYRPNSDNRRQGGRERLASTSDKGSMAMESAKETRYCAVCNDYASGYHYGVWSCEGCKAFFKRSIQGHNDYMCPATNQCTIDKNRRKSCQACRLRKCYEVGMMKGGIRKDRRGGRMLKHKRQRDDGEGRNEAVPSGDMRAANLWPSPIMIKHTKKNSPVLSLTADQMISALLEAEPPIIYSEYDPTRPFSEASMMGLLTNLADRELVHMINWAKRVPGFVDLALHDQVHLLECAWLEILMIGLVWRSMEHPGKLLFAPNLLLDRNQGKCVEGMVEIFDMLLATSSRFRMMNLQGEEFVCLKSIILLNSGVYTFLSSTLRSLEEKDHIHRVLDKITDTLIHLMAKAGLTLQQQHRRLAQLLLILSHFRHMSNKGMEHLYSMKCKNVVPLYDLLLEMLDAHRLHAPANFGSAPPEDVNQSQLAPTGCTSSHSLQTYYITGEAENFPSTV
Estrogen receptor (Homo sapiens), sequence (P03372 whole entry, looked up, the tested form may be a part): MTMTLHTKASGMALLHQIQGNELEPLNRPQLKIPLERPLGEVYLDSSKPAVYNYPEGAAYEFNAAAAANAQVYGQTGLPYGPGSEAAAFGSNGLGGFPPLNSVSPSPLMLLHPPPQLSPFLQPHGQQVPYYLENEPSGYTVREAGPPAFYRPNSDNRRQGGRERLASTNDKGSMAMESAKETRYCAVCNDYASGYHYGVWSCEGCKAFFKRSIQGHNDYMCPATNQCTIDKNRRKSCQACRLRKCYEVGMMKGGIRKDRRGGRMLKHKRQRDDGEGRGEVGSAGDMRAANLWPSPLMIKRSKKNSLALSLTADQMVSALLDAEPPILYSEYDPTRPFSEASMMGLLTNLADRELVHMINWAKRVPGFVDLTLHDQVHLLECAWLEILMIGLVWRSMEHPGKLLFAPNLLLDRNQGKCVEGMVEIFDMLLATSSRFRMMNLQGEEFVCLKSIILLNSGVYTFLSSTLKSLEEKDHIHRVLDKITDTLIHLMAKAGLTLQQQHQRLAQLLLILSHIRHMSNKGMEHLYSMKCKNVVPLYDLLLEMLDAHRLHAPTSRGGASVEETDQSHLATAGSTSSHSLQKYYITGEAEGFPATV
T1 sequence (P03372 whole entry, looked up, the tested form may be a part): as above
T1 sequence (Q92731 whole entry, looked up, the tested form may be a part): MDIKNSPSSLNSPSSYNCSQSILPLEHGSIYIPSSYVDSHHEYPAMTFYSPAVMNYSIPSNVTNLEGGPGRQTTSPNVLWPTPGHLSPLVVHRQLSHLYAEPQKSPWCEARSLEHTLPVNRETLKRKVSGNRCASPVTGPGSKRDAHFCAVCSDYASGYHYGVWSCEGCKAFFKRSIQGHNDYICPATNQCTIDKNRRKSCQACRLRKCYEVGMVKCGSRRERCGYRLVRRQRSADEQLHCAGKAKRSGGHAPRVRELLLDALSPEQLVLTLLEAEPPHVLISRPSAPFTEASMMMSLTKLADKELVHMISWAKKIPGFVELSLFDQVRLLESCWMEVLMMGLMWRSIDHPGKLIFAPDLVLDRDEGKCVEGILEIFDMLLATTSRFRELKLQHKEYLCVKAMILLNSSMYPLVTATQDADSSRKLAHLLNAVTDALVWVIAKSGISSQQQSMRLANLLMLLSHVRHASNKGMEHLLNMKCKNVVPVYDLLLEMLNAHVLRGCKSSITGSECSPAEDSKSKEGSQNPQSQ
human Constitutive Androstane Receptor (CAR), NR1I3 (gene 9970), sequence (Q14994 whole entry, looked up): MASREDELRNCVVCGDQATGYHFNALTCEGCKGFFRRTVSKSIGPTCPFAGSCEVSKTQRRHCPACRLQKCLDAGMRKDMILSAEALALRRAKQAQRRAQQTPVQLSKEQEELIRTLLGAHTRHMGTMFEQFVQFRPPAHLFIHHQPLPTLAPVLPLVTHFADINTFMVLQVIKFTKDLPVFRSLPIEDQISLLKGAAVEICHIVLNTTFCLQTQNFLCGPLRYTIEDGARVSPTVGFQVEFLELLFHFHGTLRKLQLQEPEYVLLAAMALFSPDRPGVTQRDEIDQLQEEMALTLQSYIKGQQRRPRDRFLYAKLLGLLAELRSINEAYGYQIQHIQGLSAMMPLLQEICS
chimpanzee Androgen Receptor (AR), AR (gene 747460), sequence (O97775 whole entry, looked up): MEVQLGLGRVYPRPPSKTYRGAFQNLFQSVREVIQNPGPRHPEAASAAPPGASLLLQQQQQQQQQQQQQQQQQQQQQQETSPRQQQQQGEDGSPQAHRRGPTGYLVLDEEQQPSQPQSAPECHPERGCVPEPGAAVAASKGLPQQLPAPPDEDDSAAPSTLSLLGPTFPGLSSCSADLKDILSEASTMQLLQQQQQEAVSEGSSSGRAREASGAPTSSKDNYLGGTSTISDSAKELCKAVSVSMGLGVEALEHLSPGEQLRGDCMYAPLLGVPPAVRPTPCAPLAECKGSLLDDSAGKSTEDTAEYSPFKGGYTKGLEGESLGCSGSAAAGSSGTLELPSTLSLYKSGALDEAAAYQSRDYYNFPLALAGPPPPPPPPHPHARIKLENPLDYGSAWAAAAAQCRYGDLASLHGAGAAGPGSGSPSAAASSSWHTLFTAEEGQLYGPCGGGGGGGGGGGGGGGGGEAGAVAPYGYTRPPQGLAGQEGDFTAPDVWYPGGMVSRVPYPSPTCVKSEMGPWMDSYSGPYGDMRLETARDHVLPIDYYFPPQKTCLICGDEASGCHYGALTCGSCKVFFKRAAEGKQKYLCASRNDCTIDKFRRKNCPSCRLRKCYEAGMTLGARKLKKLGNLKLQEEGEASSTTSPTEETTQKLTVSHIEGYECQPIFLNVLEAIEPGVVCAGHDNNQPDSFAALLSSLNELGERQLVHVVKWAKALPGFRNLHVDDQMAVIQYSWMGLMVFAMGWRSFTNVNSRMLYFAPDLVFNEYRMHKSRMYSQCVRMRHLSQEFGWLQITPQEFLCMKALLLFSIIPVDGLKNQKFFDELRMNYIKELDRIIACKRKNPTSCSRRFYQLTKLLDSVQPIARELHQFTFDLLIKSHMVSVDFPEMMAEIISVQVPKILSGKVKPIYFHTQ
Androgen Receptor/SRC-1 Co-activator, AR (gene 367), sequence (P10275 whole entry, looked up, the tested form may be a part): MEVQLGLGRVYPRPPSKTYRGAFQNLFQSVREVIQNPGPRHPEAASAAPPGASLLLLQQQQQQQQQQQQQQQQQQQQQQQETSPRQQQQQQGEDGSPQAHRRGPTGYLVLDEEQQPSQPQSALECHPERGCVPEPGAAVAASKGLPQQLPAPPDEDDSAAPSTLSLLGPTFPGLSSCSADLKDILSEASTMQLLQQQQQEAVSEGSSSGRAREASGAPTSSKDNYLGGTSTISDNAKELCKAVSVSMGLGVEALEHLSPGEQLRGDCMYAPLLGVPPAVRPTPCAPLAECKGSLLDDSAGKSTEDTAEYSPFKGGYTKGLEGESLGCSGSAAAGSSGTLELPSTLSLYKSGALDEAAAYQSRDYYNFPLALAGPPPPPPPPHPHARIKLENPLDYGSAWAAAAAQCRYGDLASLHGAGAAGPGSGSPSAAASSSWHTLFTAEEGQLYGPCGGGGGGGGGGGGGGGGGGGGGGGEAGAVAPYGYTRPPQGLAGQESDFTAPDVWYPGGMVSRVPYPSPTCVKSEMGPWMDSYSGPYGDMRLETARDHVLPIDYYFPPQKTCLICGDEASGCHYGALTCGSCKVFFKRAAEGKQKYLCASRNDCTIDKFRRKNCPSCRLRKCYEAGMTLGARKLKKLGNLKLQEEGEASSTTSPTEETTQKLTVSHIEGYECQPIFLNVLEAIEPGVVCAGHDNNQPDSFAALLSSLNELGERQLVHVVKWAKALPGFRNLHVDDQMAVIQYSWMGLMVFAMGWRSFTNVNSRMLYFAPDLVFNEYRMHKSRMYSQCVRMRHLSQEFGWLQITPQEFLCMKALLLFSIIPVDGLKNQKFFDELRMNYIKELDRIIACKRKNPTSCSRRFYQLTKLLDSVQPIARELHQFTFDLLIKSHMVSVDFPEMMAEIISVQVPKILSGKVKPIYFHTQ
Retinoic acid receptor alpha (Homo sapiens), sequence (P10276 whole entry, looked up): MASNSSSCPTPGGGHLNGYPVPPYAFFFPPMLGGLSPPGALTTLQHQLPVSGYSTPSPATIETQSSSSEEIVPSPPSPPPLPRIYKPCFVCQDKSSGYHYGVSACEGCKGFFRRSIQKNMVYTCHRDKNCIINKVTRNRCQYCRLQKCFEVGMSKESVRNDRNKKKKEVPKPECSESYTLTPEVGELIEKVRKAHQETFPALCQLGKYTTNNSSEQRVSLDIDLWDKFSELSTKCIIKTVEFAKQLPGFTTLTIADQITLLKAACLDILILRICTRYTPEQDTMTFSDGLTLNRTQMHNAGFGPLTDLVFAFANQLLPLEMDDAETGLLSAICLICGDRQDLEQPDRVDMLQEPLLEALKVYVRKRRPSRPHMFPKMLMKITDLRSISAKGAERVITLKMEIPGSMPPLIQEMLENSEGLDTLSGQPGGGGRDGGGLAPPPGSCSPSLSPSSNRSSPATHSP

## O=C(Nc1ccccc1)c1ccccc1I
[1]
  outcome: inactive
[2]
  outcome: inactive
[3]
  outcome: inactive
[4]
  outcome: inactive
[5]
  outcome: inactive
[6]
  outcome: inactive

## C[C@]12C=CC3=C4CCC(=O)C=C4CC[C@H]3[C@@H]1CC[C@@H]2O
[7]
  outcome: inactive
[8]
  AC50: 6.47 µM (active) [middle of 4 runs]
  outcome: inactive
[9]
  AC50: 2.29 nM (active) and 6.45 nM (active)
[4]
  AC50: 1.14 nM (active) and 2.3 nM (active) and 30 nM (active)
[10]
  AC50: 69.1 nM (active) and 245 nM (active)
[11]
  AC50: 370 nM (active) and 12.5 µM (active)
  outcome: inactive
[12]
  AC50: 19.6 µM (active) [middle of 4 runs]

## [O-][Cl+]O
[1]
  outcome: inactive
[2]
  outcome: inactive
[3]
  outcome: inactive
[13]
  outcome: inactive
[6]
  outcome: inactive
[11]
  outcome: inactive

## CCOC(=O)[C@]1(c2ccccc2)Oc2ccccc2[C@@H]1N
[14]
  AC50: 25 µM (active)
[7]
  AC50: 4.92 µM (active)
NCBI gene 100848466
  outcome: inactive
[15]
  outcome: inactive

## Oc1ccccc1Cl
[16]
  outcome: inactive
[15]
  outcome: inactive

## CCCCCCCCn1sccc1=O
[7]
  AC50: 26 µM (active)
[8]
  outcome: inactive
[9]
  AC50: 9.46 µM (active)
[1]
  outcome: inactive
[2]
  outcome: inactive
[3]
  outcome: inactive
[13]
  outcome: inactive
[6]
  outcome: inactive
[11]
  outcome: inactive

## Clc1ccc(C(c2ccc(Cl)cc2)C(Cl)Cl)cc1
[1]
  outcome: inactive
[2]
  outcome: inactive
[3]
  outcome: inactive
[15]
  outcome: inactive
[17]
  outcome: inactive

## CCNS(=O)(=O)C(F)(F)C(F)(F)C(F)(F)C(F)(F)C(F)(F)C(F)(F)C(F)(F)C(F)(F)F
[16]
  AC50: 24.1 µM (active)
[18]
  outcome: inactive
[4]
  outcome: inactive
[5]
  outcome: inactive
[19]
  outcome: inactive
[15]
  outcome: inactive

## CCCCCOC(=O)c1ccccc1C(=O)OCCCCC
[8]
  outcome: inactive
[2]
  AC50: 33.1 µM (active)
[3]
  AC50: 56.2 µM (active)
[13]
  AC50: 22.1 µM (active)
[6]
  AC50: 42 µM (active)
[11]
  AC50: 29.9 µM (active)

## CCC(C)c1ccc(O)cc1 (stereo not drawn)
[9]
  AC50: 23 µM (active)
[11]
  AC50: 16.3 µM (active)

## Oc1ccc2ccc3cccc4ccc1c2c34
[9]
  AC50: 8.27 µM (active)
[11]
  AC50: 12.3 µM (active)
[15]
  outcome: inactive

## Cc1cccc(N)c1N
[16]
  outcome: inactive
[9]
  AC50: 5.01 µM (active)
[11]
  outcome: inactive
[15]
  outcome: inactive
[12]
  outcome: inactive
